Screening results as filed in PubChem BioAssay.
Compounds with a hit are over-represented: about 4.1% of the library has one in this group of screens.
RecA splice inh – blocks M. tuberculosis RecA intein splicing; cell-free RecA intein splicing, fluorescence; inhibition, % (concentration not given with the values); 290,000 compounds, 0.75% hits; AID 2221; in the data active = inhibition above about 30%;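 also: 0% = vehicle wells and 100% = reference inhibitor control wells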
Target sequence (P9WHJ3 whole entry, looked up, canonical isoform): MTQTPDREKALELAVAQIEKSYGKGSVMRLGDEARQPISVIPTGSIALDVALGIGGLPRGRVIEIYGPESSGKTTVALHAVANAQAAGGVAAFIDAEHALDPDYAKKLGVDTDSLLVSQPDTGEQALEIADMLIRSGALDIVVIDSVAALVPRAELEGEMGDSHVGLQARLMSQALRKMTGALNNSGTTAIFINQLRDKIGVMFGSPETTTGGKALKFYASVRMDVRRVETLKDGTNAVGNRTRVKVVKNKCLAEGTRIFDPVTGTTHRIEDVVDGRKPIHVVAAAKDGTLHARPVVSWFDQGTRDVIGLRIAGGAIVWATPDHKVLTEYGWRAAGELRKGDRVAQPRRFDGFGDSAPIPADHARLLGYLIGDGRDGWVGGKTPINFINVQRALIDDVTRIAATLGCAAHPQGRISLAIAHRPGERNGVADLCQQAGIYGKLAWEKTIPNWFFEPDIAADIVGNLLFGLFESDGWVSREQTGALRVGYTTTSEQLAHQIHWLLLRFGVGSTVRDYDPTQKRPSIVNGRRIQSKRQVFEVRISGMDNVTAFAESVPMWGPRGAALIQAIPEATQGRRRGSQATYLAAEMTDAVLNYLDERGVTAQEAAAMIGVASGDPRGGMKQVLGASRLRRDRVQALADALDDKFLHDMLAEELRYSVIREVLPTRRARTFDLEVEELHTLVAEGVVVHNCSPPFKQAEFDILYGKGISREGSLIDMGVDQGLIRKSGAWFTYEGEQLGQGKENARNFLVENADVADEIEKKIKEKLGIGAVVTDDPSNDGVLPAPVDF
UGM FP inh – inhibitors of M. tuberculosis UDP-galactopyranose mutase | P9WIQ1 | purified UGM, fluorescence polarization probe displacement | inhibition, % at 10 µM | 320,000 compounds, 0.06% hits; in the data active = inhibition above about 10%, passing the limit was not always enough
Rv3671c protease – Rv3671c (M. tuberculosis) protease inhibition | inhibition, % at 5.96 µM | 320,000 compounds, 0.048% hits; in the data active = inhibition above about 38%;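 also: extracellular domain of Rv3671c used as enzyme; 0% = enzyme with DMSO and 100% = no enzyme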
BH1578 lux ind – induces V. cholerae light production without autoinducers; V. cholerae BH1578 lux reporter, luminescence, 6 h; activation, % at 18.7 µM; 350,000 compounds, 0.16% hits; AID 588436; in the data active = activation mostly above about 9.7%, no sharp cut-off
Mtb FBA inh – inhibits M. tuberculosis FBA enzyme; inhibition, % at 1 µM; purified M. tuberculosis FBA, fluorescence read-out; P9WQA3; 360,000 compounds, 2.3% hits; in the data active = inhibition above about 27%;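 also: 0% = vehicle and 100% = reference inhibitor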
GDH-TPI inh – counter-screen for M. tuberculosis FBA inhibitors: GDH-TPI coupled enzymes. inhibition, % at 4.8 µM. 360,000 compounds, 1.2% hits. GDH-TPI coupled enzyme counterscreen, NADH absorbance; in the data active = inhibition above about 30%;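 also: 0% = DMSO wells and 100% = wells lacking the enzyme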
GFP chromo cs – counter-screen GFP chromophore formation inhibition; shares compounds with RecA splice inh; EC50, µM; 2,100 compounds, 83% hits; cell-free GFP chromophore formation, fluorescence; call rule not given here
* marks the source's active call; other numbers are inactive results.

How did Cc1c(Cl)cccc1-n1c(SCC(=O)N2CCC(C(=O)O)CC2)nc2ccccc2c1=O do in these assays?
RecA splice inh: -2; UGM FP inh: 2; Rv3671c protease: 7; BH1578 lux ind: inactive; Mtb FBA inh: 0; GDH-TPI inh: -5

Results for Cc1ccc(S(=O)(=O)N2C[C@H]3[C@H]4C(=O)N(c5ccccc5)C(=O)[C@H]4C[C@H](OC(=O)NCC4CCCCC4)[C@@]3(O)C2)cc1 ?
BH1578 lux ind: -1; Mtb FBA inh: -5; GDH-TPI inh: -6

Results for Cc1c(NC(=O)COc2ccc3ccccc3c2)c(=O)n(-c2ccccc2)n1C ?
RecA splice inh: 1; UGM FP inh: 2; Rv3671c protease: -7

What do the screens show for `O=[N+]([O-])c1ccc(Sc2nc3ccccc3o2)c([N+](=O)[O-])c1`?
RecA splice inh: 66*; UGM FP inh: -1; Rv3671c protease: 15; BH1578 lux ind: -1; Mtb FBA inh: 0; GDH-TPI inh: 15; GFP chromo cs: 2*

Results for CCC(=O)NCCNC(=O)c1c(SC)nsc1SC ?
RecA splice inh: -1; UGM FP inh: 1; Rv3671c protease: 4; BH1578 lux ind: inactive; Mtb FBA inh: -1; GDH-TPI inh: 2

How did COc1ccc(N(C)C(=O)c2cc3c(s2)-c2c(C)cccc2OC3)c(OC)c1 do in these assays?
RecA splice inh: 33*; UGM FP inh: -3; Rv3671c protease: -14; BH1578 lux ind: inactive; Mtb FBA inh: 6; GDH-TPI inh: 31*; GFP chromo cs: >38

How did CSCC[C@H](NC(=O)c1cccs1)C(=O)N1CCC2(CC1)NCCc1[nH]cnc12 do in these assays?
RecA splice inh: 1; UGM FP inh: 1; Rv3671c protease: -5; BH1578 lux ind: inactive; Mtb FBA inh: -6; GDH-TPI inh: -4

What do the screens show for `O=C1C=C(Nc2cccc3cccnc23)c2ccccc2C1=O`?
RecA splice inh: 90*; UGM FP inh: -2; Rv3671c protease: -12; BH1578 lux ind: 0; Mtb FBA inh: 1; GDH-TPI inh: -5; GFP chromo cs: 3.6*

What do the screens show for `COCc1cc(C)nc(Nc2ccccc2OC)c1C#N`?
RecA splice inh: 1; UGM FP inh: -3; Rv3671c protease: 4; BH1578 lux ind: inactive; Mtb FBA inh: 3; GDH-TPI inh: 14

Results for CCn1c(=O)c2cc(C(=O)Nc3ccc(OC)cc3OC)sc2c2ccccc21 ?
RecA splice inh: -20; UGM FP inh: -2; Rv3671c protease: -6; BH1578 lux ind: -4; Mtb FBA inh: 0; GDH-TPI inh: 0

How did Cc1ccc(S(=O)(=O)N2CCN(C(=O)C(Cc3ccccc3)NC(=O)c3ccccc3)CC2)cc1 (configuration not stated) do in these assays?
UGM FP inh: 2; Rv3671c protease: -7; BH1578 lux ind: inactive; Mtb FBA inh: -3; GDH-TPI inh: 0

How did COc1cc(C(=O)c2nccc3cc(OC)c(OC)cc23)c([N+](=O)[O-])cc1OC do in these assays?
RecA splice inh: 95*; UGM FP inh: 0; Rv3671c protease: -117; BH1578 lux ind: 2; Mtb FBA inh: -2; GDH-TPI inh: 38*; GFP chromo cs: 0.39*

How did CCOC(=O)c1[nH]c2ccc(OC)cc2c1NC(=O)CCN1CCC(C)CC1 do in these assays?
RecA splice inh: 0; UGM FP inh: -3; Rv3671c protease: -3

Results for CCOC(=O)N1CCC2(CC1)C(C#N)=C(N)Oc1n[nH]c(C)c12 ?
RecA splice inh: 80*; UGM FP inh: 2; Rv3671c protease: -4; BH1578 lux ind: -1; Mtb FBA inh: 2; GDH-TPI inh: 5; GFP chromo cs: 13*

What do the screens show for `CCCn1cnc2c(oc3ccccc32)c1=O`?
RecA splice inh: -1; UGM FP inh: 3; BH1578 lux ind: 13; Mtb FBA inh: 2; GDH-TPI inh: 0

Results for O=c1[nH]c2ccccc2c(=O)c2ccccc12 ?
BH1578 lux ind: -5; Mtb FBA inh: 1; GDH-TPI inh: 12

Results for OC(CNCCC1C=Nc2ccccc21)Cn1c2ccc(Cl)cc2c2cc(Cl)ccc21 (configuration not stated) ?
RecA splice inh: 48*; UGM FP inh: -1; Rv3671c protease: 12; BH1578 lux ind: 0; Mtb FBA inh: -1; GDH-TPI inh: 4; GFP chromo cs: 37*

How did CN(C)CCCNC(=O)/C(=C\c1ccc(-c2ccc(Br)cc2)o1)NC(=O)c1ccccc1 do in these assays?
RecA splice inh: 1; UGM FP inh: 1; Rv3671c protease: 6; BH1578 lux ind: inactive; Mtb FBA inh: 4; GDH-TPI inh: 25

How did CC(=O)N(C1CC(C)C(C#N)(C#N)C1(C#N)C#N)N(C)C (configuration not stated) do in these assays?
RecA splice inh: 81*; UGM FP inh: 1; Rv3671c protease: 1; BH1578 lux ind: 0; Mtb FBA inh: 5; GDH-TPI inh: 1; GFP chromo cs: 19*

What do the screens show for `CCCCNC1=CC(=O)C(=O)c2ccccc21`?
RecA splice inh: 97*; UGM FP inh: 1; Rv3671c protease: -20; BH1578 lux ind: -1; Mtb FBA inh: -6; GDH-TPI inh: 2; GFP chromo cs: 0.98*

What do the screens show for `Cc1ccc(NC(=O)CCCC2CCCCC2)c(O)c1`?
RecA splice inh: 1; UGM FP inh: -5; Rv3671c protease: -3; BH1578 lux ind: 1; Mtb FBA inh: 0; GDH-TPI inh: -3

Results for CCCCCc1cc(=O)oc2c(C(CCN3CCCC(C)C3)c3ccc4c(c3)OCO4)c(OC)cc(OC)c12 (configuration not stated) ?
RecA splice inh: 35*; UGM FP inh: -2; Rv3671c protease: -6; BH1578 lux ind: 5; Mtb FBA inh: 4; GDH-TPI inh: 3; GFP chromo cs: 20*

Results for Cc1c(OCC(=O)NCC2CCC(C(=O)O)CC2)ccc2c(-c3ccccc3)cc(=O)oc12 (configuration not stated) ?
RecA splice inh: 7; UGM FP inh: -1; Rv3671c protease: -3; BH1578 lux ind: 0; Mtb FBA inh: 1; GDH-TPI inh: 19

What do the screens show for `CCc1cc2c3c(c1)C1(C(=O)N3C(C)(C)C=C2C)C(C#N)=C(N)Oc2[nH]c(=O)[nH]c(=O)c21` (configuration not stated)?
RecA splice inh: 78*; UGM FP inh: -1; Rv3671c protease: -11; BH1578 lux ind: 0; Mtb FBA inh: 2; GDH-TPI inh: -2; GFP chromo cs: 19*

Results for CCCC(=O)N(C1CC(C)C(C#N)(C#N)C1(C#N)C#N)N(C)C (configuration not stated) ?
RecA splice inh: 93*; UGM FP inh: 0; Rv3671c protease: 8; BH1578 lux ind: 0; Mtb FBA inh: -2; GDH-TPI inh: -3; GFP chromo cs: 4.9*

What do the screens show for `CCc1ccccc1NC(=S)Nn1cnnc1`?
RecA splice inh: -2; UGM FP inh: 0; BH1578 lux ind: 0; Mtb FBA inh: 3; GDH-TPI inh: 4

How did CN(CCO)c1cc(Sc2nc3ccccc3s2)c2nonc2c1[N+](=O)[O-] do in these assays?
RecA splice inh: 94*; UGM FP inh: 1; Rv3671c protease: -8; BH1578 lux ind: -2; Mtb FBA inh: -4; GDH-TPI inh: 19; GFP chromo cs: 1.4*
